DUX4 inh: blocks DUX4-driven transcriptional activation | 293T-iDUX4 ZSCAN4-Gaussia luciferase reporter, 24 h; hits give low values | activity change, negative = inhibition, % (concentration not given with the values) | actives 0.8% (n = 37,000);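 active = mean inhibition of at least 10% in the main channel, exceeding the control channel by a set limit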
Of the large screens only hits and unclear results are named; the others gave an inactive call; ! = a repeat was not active. This excerpt belongs to a sample that is enriched for hits.

C[C@@H]1CN([C@H](C)CO)C(=O)c2ccccc2-c2ccccc2CO[C@@H]1CN(C)Cc1cccc(F)c1	none
C[C@H](CO)N1C[C@H](C)[C@H](CN(C)C(=O)c2ccccn2)Oc2cc(C3=CCCC3)ccc2S1(=O)=O	none
CCC(=O)N1[C@@H](CO)[C@@H]2c3ccccc3N(C(=O)c3ccc4c(c3)OCO4)C[C@@H]21	none
OC[C@@H]1[C@@H](c2ccc(C#Cc3ccccc3F)cc2)[C@@H]2CN(Cc3cncnc3)CCCCN12	none
CC=Cc1ccc2n(c1=O)C[C@H]1[C@H](CO)[C@@H](C(=O)N3CCc4ccccc4C3)N(C(=O)C3CC3)[C@@H]21 (mixture of isomers)	none
C[C@H]1CN([C@@H](C)CO)C(=O)c2ccccc2-c2ccccc2CO[C@@H]1CN(C)Cc1cccc(F)c1	none
O=C(Nc1cccc(F)c1)N1C[C@H]2[C@@H](c3ccccc31)[C@@H](CO)N2C(=O)c1ccccn1	none
COCC(=O)N1CC[C@@H]2[C@H]1c1cc(-c3ccc(C#N)cc3)ccc1N[C@@H]2CO	DUX4 inh -33.7
COc1ccc(-c2ccc(C3[C@@H]4CN(S(=O)(=O)c5ccccc5C)C[C@H]3N4)cc2)cc1 (some centres not stated)	DUX4 inh -42!
CC(=O)N1[C@@H]2c3ccc(-c4ccccc4)c(=O)n3C[C@H]1[C@H](CO)[C@H]2C(=O)NCCCN1CCOCC1	none
O=C1N[C@H](Cc2ccccc2)COCc2cn(nn2)CC[C@@H]1Cc1cccc(Cl)c1	none
CCCN1C[C@H](C)[C@H](OC)CN(C)C(=O)c2ccc(NC(=O)c3ccc(F)cc3)cc2OC[C@@H]1C	none
Fc1ccccc1-c1ccc(C2[C@@H]3CN(Cc4ccccc4)C[C@H]2N3)cc1 (some centres not stated)	DUX4 inh -24.5!
CS(=O)(=O)N1CCCCN2[C@H](CO)[C@H](c3ccc(-c4cccc(C#N)c4)cc3)[C@@H]2C1	none
COCC(=O)N1CCC2(CC1)CN(Cc1ccccc1Cl)[C@H](CO)c1[nH]c3cc(OC)ccc3c12	none
O=C(C1CCOCC1)N1CC2(C1)[C@@H](c1ccccc1)[C@@H](CO)N2CCC(F)(F)F	none
O=C(C[C@H]1C[C@@H]2c3cc(NC(=O)Nc4ccccc4F)ccc3O[C@@H]2[C@H](CO)O1)NCc1cc(F)ccc1F	none
C[C@@H]1CN([C@@H](C)CO)C(=O)c2ccccc2-c2ccccc2CO[C@@H]1CN(C)Cc1ccc(Cl)c(Cl)c1	DUX4 inh -31
COc1ccc2c3c([nH]c2c1)[C@@H](CO)N(C(=O)c1ccccn1)CC31CCN(C(=O)C2CC2)CC1	none
COc1ccc(C#Cc2ccc3c(c2)[C@H]2[C@H](CCN2C(=O)c2ccccc2F)[C@H](CO)N3)cc1	DUX4 inh -31.6
CCCC(=O)N1CCC2(CC1)CN(C(=O)CN1CCOCC1)[C@@H](CO)c1c2c2ccc(OC)cc2n1C	none
C[C@@H]1CN([C@H](C)CO)C(=O)c2c(c3ccccc3n2C)-c2ccccc2CO[C@@H]1CN(C)Cc1ccc(Cl)c(Cl)c1	DUX4 inh -19
C[C@@H]1CN([C@@H](C)CO)C(=O)c2c(c3ccccc3n2C)-c2ccccc2CO[C@@H]1CN(C)Cc1ccc(-c2ccccc2)cc1	none
O=C(c1ccc2c(c1)OCO2)N1CC[C@@H]2[C@H]1c1cc(-c3ccccc3)ccc1N[C@@H]2CO	none
CCC(=O)N1C[C@H](C)[C@@H](OC)CN(C)C(=O)c2cc(NC(=O)c3ccccc3)ccc2OC[C@@H]1C	none
O=C(O)C[C@H]1C[C@H]2c3cc(NC(=O)CC4CC4)ccc3O[C@H]2[C@H](CO)O1	none
CO[C@@H]1CN(C)C(=O)c2cc(NC(=O)Nc3ccc(Cl)cc3)ccc2OC[C@H](C)N(C)C[C@H]1C	none
C[C@H](CO)N1C[C@H](C)[C@@H](CN(C)Cc2ccncc2)OCc2ccccc2-c2c(n(C)c3ccccc23)C1=O	none
CO[C@H]1CN(C)C(=O)c2ccc(NC(=O)C3CCOCC3)cc2OC[C@H](C)N(C(=O)c2ccccc2)C[C@@H]1C	none
COc1cccc(CN2CCCCN3[C@H](C2)[C@@H](c2ccc(C#Cc4cccnc4)cc2)[C@@H]3CO)c1	DUX4 inh -17
OC[C@H]1[C@@H](c2ccc(C#Cc3ccccc3F)cc2)[C@H]2CN(Cc3cncnc3)CCCCN21	none
C/C=C/c1ccc(C2[C@@H]3CN(S(=O)(=O)c4ccccc4F)C[C@H]2N3)cc1 (some centres not stated)	none
COc1ccc2c3c(n(C)c2c1)[C@H](CO)N(C(=O)Nc1ccc(F)cc1)CC31CN(S(=O)(=O)c2cccs2)C1	none
CO[C@H](CN(C)C(=O)Nc1ccc(C(F)(F)F)cc1)[C@H](C)CN(Cc1ccccc1Cl)[C@H](C)CO	none
O=C(C[C@H]1CC[C@H]2[C@@H](COC[C@H](O)CN2CC2CCCCC2)O1)NCc1ccc(Cl)cc1	none
Cn1cnc(S(=O)(=O)N2CCCCN3[C@H](CO)[C@H](c4ccc(-c5cccc(F)c5)cc4)[C@@H]3C2)c1	none
OC[C@@H]1[C@H](c2ccc(C#Cc3ccccc3F)cc2)[C@@H]2CN(CC3CCOCC3)CCCCN12	none

Assay outcomes deposited in PubChem by Broad Institute.
